Test results reported in the supplement of paper PMC11732987, “Enantioselective OTUD7B fragment discovery through chemoproteomics screening and high-throughput optimisation” (Communications Chemistry, 2025).

Columns and labels:
Experiment in all cases: log2 ratio of Biotin-Ahx-Ub-VS probe labelling (fragment/DMSO); higher = less target engagement (more negative = stronger competition), active = hit call of the paper (q ≤ 0.05, log2 ratio ≤ -1)
Settings in all cases: compound concentration: 200 uM; treatment time: 3 h
[1] = target: T1, USP42 (UniProt Q9H9J4)
T1 sequence (whole entry): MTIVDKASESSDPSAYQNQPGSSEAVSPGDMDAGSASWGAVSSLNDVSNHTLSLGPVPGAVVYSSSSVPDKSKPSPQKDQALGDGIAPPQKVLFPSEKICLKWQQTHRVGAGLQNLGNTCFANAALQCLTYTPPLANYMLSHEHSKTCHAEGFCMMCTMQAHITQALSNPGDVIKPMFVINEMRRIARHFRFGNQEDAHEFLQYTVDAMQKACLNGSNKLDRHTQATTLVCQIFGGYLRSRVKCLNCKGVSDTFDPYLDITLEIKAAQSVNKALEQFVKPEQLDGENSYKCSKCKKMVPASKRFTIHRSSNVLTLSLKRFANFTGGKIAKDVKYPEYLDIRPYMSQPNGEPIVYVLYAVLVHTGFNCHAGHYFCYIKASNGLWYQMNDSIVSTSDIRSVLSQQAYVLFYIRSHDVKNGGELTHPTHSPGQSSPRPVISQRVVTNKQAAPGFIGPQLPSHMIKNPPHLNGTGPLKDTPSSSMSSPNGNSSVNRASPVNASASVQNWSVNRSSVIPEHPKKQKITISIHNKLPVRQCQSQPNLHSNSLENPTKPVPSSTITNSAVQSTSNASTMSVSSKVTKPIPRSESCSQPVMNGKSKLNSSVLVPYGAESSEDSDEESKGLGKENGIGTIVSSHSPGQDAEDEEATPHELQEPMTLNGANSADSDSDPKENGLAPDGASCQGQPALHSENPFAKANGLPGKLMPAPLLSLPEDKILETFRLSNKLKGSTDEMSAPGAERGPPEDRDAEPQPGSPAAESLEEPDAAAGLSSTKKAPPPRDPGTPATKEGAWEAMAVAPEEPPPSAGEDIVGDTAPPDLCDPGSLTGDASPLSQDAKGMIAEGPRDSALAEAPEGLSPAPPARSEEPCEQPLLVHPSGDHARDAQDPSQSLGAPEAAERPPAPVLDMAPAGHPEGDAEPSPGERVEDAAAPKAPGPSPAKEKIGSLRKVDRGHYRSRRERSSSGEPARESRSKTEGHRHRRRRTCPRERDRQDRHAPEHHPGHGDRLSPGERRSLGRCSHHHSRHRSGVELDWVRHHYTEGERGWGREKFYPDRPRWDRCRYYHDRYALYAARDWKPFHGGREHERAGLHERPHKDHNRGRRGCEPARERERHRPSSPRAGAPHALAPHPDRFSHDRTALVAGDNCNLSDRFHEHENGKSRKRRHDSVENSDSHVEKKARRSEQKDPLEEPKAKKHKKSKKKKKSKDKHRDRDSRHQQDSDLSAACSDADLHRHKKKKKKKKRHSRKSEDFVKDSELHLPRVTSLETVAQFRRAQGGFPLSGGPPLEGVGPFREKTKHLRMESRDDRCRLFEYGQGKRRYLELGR
In short: (§1)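 Triplicate samples of HEK293T lysate, 495 µg each, received fragment at 200 µM or vehicle for 3 h, followed by Biotin-Ahx-Ub-VS (0.5 µM final) for 1 h. After NeutrAvidin enrichment of labelled DUBs and LysC/trypsin digestion, peptides were run by diaPASEF LC-MS/MS. The values are average log2 fragment/vehicle ratios from global-median-normalised Spectronaut label-free quantities, tested by unpaired t-test on proteins having ≥2 unique peptides.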

[2] = target: USP46 (UniProt P62068)
In short: as §1

[3] = target: T2, USP47 (UniProt Q96K76)
T2 sequence (whole entry): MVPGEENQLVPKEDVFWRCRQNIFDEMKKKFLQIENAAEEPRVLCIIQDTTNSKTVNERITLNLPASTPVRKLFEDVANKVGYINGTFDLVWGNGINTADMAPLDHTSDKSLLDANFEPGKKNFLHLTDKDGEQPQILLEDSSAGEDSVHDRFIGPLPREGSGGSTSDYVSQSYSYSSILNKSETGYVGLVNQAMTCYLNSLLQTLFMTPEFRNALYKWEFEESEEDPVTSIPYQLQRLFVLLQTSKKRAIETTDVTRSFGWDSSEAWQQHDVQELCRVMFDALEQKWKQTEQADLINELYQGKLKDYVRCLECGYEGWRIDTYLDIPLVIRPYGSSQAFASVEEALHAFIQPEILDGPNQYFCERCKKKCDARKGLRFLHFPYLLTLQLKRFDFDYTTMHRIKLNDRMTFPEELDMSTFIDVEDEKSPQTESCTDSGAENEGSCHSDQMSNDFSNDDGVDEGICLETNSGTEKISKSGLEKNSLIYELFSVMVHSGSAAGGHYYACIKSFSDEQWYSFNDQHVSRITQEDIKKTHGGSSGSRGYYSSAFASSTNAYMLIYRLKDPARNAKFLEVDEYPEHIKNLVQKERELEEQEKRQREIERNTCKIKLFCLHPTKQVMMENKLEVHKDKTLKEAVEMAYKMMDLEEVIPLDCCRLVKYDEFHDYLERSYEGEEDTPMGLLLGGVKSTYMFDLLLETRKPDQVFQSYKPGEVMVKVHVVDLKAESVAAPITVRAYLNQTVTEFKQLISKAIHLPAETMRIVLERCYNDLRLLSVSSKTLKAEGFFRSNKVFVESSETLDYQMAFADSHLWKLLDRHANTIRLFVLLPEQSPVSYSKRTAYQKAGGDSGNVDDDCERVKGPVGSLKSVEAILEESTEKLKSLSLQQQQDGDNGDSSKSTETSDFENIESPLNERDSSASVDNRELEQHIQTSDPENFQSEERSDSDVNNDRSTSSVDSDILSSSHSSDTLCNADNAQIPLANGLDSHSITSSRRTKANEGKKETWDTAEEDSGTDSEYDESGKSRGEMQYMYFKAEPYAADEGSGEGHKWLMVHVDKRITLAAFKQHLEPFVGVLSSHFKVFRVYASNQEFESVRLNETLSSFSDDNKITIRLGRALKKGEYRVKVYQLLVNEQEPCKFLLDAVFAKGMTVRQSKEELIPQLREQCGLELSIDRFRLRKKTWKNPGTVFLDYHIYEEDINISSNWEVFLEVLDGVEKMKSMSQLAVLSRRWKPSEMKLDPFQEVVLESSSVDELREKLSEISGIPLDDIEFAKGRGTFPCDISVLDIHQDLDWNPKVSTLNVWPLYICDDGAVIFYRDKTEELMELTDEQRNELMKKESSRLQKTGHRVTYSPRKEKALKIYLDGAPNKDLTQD
In short: as §1

[4] = target: T3, USP48 (UniProt Q86UV5)
T3 sequence (whole entry): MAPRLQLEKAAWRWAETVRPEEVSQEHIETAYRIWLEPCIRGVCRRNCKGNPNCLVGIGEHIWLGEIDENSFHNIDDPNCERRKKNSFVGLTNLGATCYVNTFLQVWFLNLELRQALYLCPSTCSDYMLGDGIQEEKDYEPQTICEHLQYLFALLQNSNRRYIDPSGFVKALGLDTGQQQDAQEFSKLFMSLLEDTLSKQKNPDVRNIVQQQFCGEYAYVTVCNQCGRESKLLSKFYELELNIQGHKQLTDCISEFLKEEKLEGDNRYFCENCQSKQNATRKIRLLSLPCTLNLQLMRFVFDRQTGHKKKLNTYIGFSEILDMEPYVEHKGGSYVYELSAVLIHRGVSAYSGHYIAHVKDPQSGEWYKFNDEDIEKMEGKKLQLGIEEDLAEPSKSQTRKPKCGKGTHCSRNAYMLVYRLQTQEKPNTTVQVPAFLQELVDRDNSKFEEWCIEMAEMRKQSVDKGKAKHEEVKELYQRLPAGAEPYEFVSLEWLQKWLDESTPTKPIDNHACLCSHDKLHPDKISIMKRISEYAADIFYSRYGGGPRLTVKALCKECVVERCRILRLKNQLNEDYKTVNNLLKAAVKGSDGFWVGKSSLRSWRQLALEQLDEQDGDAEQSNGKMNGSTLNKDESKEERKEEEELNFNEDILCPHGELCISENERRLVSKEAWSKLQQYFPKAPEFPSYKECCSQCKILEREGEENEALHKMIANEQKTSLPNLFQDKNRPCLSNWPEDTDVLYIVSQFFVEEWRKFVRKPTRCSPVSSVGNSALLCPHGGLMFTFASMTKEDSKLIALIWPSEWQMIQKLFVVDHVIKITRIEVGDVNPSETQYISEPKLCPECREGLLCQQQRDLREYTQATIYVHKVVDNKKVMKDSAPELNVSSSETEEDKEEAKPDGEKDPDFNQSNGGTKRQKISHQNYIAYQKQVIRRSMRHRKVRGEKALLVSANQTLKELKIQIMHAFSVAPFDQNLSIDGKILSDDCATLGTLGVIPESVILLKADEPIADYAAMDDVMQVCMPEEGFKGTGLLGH
In short: as §1

[5] = target: T4, USP5 (UniProt P45974)
T4 sequence (whole entry): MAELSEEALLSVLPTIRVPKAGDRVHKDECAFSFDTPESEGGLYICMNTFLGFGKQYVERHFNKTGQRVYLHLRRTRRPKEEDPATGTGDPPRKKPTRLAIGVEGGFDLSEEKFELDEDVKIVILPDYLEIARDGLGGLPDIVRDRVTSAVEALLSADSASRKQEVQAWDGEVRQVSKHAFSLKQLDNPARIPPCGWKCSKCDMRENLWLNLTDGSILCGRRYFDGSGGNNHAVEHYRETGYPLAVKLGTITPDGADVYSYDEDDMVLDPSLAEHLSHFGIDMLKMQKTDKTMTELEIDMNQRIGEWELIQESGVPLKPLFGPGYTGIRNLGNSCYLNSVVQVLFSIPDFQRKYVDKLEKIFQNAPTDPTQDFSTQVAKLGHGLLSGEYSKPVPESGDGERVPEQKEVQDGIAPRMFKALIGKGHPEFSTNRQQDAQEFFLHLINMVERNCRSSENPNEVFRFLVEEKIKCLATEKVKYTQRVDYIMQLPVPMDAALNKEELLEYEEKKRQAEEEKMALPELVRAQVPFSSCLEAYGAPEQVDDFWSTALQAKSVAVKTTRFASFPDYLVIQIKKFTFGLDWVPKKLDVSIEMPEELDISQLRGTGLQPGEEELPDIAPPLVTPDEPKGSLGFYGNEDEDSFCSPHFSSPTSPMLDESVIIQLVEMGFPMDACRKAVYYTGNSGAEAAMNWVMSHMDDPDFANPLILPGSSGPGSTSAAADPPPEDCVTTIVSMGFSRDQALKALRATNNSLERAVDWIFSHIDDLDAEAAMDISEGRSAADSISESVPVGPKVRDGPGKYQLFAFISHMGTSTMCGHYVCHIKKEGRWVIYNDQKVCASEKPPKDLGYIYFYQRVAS
In short: as §1

[6] = target: USP54 (UniProt Q70EL1)
In short: as §1

[7] = target: USP7 (UniProt Q93009)
In short: as §1

[8] = target: T5, USP8 (UniProt P40818)
T5 sequence (whole entry): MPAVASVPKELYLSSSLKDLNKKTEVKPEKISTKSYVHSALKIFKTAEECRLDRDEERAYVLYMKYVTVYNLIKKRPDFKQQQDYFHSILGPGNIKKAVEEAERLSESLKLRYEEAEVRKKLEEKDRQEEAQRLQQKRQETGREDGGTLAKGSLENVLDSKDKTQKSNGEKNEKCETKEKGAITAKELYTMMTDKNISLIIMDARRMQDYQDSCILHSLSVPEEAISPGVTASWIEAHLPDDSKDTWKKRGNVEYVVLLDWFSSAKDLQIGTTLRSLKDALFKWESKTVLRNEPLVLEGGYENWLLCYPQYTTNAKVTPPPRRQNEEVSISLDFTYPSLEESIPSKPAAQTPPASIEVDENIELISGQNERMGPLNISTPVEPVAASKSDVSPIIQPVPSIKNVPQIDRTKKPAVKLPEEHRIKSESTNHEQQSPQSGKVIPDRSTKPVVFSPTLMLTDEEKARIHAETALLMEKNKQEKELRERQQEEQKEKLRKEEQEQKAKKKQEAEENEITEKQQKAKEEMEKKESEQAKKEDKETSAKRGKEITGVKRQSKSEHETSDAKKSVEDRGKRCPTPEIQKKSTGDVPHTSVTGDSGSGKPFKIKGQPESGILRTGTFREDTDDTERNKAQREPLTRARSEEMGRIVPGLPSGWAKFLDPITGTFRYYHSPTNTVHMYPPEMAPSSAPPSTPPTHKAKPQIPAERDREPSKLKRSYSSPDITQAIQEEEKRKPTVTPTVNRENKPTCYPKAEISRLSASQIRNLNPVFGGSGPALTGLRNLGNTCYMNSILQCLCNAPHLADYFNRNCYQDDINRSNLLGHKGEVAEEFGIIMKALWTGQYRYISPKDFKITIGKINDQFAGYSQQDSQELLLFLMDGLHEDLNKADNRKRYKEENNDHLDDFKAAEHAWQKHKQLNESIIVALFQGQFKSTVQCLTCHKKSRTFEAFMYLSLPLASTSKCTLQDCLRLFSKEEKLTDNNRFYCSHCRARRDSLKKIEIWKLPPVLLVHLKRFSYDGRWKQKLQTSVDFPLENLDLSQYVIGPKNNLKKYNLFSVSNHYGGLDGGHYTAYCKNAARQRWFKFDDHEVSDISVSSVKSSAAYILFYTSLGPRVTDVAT
In short: as §1

[9] = target: USP9X (UniProt Q93008)
In short: as §1

[10] = target: UniProt O00487
In short: as §1

Measured: log2 ratio of Biotin-Ahx-Ub-VS probe labelling

Chain of USP54 (Q70EL1 whole entry): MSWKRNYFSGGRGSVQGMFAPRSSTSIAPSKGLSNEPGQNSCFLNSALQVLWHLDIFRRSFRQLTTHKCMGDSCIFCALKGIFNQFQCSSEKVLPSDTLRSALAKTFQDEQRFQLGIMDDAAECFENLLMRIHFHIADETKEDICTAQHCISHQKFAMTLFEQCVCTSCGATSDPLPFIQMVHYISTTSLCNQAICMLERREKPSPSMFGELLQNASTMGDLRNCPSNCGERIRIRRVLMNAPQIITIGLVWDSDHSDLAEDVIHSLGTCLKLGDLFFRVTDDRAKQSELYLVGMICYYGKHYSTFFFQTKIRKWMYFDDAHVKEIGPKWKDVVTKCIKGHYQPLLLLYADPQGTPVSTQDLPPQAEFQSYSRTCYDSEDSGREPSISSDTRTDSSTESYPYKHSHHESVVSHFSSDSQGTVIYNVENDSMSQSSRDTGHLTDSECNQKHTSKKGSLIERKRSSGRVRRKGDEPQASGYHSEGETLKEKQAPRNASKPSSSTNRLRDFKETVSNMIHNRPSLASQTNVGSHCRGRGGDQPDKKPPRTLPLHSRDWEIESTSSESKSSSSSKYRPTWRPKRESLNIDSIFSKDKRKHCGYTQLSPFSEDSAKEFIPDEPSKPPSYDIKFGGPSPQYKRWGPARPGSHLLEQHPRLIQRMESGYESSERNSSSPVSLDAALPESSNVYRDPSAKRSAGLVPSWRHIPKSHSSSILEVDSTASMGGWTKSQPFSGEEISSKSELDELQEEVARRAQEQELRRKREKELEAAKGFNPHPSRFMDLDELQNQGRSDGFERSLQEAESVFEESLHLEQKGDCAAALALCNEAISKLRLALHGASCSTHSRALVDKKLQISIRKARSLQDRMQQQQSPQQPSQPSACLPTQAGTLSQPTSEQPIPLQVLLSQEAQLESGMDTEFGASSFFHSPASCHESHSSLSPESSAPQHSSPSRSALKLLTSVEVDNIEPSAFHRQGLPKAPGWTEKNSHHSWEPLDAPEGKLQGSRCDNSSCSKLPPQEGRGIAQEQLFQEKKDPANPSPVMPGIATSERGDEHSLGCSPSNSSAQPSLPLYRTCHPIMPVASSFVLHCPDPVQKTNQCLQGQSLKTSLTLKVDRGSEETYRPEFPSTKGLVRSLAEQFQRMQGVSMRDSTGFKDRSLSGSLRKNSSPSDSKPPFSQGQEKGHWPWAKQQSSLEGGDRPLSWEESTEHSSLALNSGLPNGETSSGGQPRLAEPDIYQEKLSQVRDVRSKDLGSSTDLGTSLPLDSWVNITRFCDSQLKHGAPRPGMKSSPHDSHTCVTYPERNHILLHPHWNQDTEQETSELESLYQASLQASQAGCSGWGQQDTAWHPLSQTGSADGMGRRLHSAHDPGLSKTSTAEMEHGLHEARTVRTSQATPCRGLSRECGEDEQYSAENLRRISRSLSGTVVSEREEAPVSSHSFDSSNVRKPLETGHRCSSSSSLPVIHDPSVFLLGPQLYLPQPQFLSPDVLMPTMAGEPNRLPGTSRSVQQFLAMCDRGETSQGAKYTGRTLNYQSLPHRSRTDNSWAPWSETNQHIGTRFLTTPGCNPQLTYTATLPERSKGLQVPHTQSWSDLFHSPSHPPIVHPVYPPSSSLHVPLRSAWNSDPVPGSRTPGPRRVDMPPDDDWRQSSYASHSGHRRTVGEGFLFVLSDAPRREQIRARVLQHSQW
Chain of UniProt O00487 (O00487 whole entry): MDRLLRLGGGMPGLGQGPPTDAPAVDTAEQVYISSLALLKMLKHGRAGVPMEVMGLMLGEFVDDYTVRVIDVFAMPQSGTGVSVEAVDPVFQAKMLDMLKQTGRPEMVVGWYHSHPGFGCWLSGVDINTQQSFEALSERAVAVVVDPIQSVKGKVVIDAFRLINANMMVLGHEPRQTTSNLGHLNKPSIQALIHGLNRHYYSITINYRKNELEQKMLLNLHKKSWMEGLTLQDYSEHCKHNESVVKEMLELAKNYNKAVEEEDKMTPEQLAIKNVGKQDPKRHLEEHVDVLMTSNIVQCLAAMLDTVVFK
Chain of USP9X (Q93008 whole entry): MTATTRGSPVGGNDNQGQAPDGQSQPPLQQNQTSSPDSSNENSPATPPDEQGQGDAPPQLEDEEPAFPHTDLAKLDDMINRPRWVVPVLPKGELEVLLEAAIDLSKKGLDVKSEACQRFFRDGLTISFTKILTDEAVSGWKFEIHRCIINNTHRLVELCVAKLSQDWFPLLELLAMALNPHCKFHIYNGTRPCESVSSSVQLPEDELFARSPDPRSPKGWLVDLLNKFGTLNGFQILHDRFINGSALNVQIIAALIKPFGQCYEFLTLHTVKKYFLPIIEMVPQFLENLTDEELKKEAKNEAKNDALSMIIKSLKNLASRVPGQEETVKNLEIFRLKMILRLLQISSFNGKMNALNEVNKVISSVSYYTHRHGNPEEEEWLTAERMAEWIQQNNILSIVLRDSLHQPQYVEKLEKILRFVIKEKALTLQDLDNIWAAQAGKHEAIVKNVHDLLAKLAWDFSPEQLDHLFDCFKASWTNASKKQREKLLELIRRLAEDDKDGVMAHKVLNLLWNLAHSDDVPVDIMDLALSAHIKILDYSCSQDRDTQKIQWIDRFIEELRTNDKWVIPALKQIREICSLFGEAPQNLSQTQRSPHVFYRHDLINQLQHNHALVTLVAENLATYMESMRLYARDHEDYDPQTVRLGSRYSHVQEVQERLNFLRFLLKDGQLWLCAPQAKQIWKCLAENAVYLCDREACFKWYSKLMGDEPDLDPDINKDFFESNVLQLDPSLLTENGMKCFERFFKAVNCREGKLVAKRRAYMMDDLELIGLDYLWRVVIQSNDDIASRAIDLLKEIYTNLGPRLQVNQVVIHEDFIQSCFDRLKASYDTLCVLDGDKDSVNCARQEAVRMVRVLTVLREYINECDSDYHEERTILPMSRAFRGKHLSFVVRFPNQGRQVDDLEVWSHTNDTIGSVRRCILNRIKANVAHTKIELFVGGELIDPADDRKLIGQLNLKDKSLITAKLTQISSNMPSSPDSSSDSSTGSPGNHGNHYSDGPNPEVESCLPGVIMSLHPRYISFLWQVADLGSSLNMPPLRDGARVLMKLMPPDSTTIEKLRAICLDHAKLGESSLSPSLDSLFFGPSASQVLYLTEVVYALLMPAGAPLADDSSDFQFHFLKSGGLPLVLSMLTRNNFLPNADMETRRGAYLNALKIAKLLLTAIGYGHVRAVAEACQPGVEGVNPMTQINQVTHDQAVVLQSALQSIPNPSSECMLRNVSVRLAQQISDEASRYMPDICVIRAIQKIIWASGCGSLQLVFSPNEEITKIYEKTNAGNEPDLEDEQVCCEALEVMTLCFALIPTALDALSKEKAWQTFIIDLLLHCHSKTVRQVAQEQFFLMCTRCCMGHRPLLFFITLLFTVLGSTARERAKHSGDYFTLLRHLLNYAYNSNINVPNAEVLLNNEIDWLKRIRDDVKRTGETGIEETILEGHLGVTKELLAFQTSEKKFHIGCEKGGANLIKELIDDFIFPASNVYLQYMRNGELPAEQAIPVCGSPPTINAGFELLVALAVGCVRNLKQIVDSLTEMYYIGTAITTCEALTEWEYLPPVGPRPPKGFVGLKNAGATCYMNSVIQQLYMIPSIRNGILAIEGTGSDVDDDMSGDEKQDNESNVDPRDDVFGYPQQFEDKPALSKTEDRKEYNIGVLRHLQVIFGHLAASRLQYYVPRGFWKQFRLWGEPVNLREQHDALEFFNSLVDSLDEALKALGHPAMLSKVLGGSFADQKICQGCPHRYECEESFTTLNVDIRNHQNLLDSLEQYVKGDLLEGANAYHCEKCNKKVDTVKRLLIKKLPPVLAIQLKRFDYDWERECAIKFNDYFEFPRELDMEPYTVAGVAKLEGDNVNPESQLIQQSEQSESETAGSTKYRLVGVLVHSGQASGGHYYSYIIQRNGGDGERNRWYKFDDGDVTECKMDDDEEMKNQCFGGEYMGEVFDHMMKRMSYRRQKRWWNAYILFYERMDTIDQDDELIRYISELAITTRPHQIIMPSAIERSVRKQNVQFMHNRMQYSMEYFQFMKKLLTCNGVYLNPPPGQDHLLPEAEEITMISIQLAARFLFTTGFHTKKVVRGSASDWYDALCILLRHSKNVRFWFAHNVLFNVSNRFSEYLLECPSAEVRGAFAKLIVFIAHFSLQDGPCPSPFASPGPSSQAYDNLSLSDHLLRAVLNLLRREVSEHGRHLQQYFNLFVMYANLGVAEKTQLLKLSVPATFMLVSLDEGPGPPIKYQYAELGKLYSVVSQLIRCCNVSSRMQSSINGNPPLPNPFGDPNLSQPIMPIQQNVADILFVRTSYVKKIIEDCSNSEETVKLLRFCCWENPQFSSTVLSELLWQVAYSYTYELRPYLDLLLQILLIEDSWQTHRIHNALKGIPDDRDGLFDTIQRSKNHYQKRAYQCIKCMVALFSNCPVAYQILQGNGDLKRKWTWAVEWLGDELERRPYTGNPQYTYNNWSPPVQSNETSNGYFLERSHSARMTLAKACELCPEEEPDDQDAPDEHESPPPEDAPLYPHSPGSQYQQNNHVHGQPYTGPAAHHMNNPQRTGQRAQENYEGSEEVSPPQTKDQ
Chain of USP46 (P62068 whole entry): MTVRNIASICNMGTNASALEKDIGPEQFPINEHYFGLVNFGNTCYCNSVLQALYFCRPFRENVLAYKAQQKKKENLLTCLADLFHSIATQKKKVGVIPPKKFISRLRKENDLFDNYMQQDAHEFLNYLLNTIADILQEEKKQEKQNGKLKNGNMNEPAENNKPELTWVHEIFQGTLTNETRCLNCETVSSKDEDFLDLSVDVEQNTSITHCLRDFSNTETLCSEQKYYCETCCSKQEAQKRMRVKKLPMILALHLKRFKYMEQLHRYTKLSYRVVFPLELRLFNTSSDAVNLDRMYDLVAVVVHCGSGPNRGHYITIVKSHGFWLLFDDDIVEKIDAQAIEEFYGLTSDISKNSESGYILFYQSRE

Cc1nc(CC2CCN(C(=O)CCl)CC2)no1
inactive: [1] 0.631 | [2] -0.332 | [3] -0.726 | [4] -0.576 | [5] -0.492 | [6] 0.803 | [7] -0.904 | [8] -0.755 | [9] -0.815 | [10] -0.084
